The target of experiment [1] is ATP-dependent translocase ABCB1 (Homo sapiens) (UniProt P08183). As to the kind of experiment: MDR1 (ABCB1) efflux transporter inhibition, cell-based (AID 377; in the data active = fluorescence slope change above about 50%). The conditions noted are these: MDR1-expressing cells, fluorescent substrate accumulation slope; stronger effect = higher value; concentration not given here.
Experiment [2] in a line: hESC survival regulators, cell-based (AID 493140; call rule not given here;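 note: cells exposed to compounds for four days before counting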). The conditions noted are these: human embryonic stem cell survival screen; stronger effect = higher value.
Experiment [3] can be described thus: liver-stage malaria parasite growth inhibition, primary screen, cell-based, HepG2, luciferase luminescence, HepG2 viability (AID 624349; in the data active = parasite load remaining mostly below about 12%, no sharp cut-off; inactive = mostly above about 10%;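 note: 100% = mean of DMSO negative control wells on the same plate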). The conditions noted are these: P. berghei liver stage in HepG2, luciferase luminescence, concentration not given here; parasite load remaining: stronger effect = lower value; viability: measured here: HepG2 viability without parasites.

The nature of experiment [4]: differential killing of epithelial or mesenchymal cells, primary screen, imaging, PC-3E GFP, TEM4-18 mCherry, co-culture (AID 1345086).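 For all read-outs here: cells exposed to compound for 72 h before imaging.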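 For red/green cell ratio (normalised): normalised mesenchymal count divided by normalised epithelial count so high means epithelial killing.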 The conditions noted are these: imaging cell counts, at 1 µM; for red/green cell ratio (normalised): actives lie on both sides.
A short description of experiment [5]: sensitizers of A549 cells to miR-34 induction, primary screen, imaging, A549 dox-inducible miR-34, nuclei and caspase counts (AID 1347080;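 active = compounds whose cell count with miR-34 switched on is under 0.7 times the count with it off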). The conditions noted are these: A549 miR-34 inducible, Hoechst nuclei count, 48 h.
Experiment [6] is described as follows: survival rescue of mitochondrial mutant cells in low glucose, primary screen, MELAS cybrids, Rieske KO mouse fibroblasts, CellTiter-Glo (AID 1508586;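 active = mean z-score across replicates of 1.96 or higher in either the MELAS or the Rieske mutant cell line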;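 note: z relative to plate mean and SD of compound and empty wells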). On the technique in general: ATP-based viability assays read luminescence as a measure of living cells.
The nature of experiment [7]: viability rescue of complex I mutant cybrids, primary screen, cell-based, galactose medium, ATP luminescence (AID 1645843;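 active = z-score of at least 1.8 in each of two replicates, scored against plate mean and spread of sample wells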;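 note: positive z means more ATP and so rescue of galactose-driven cybrid death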). The conditions noted are these: complex I mutant cybrid cells, 72 h, stronger effect = higher value.
For experiment [8], the system named is Aerobactin synthetase IucA (Klebsiella pneumoniae hvKP1). As to the kind of experiment: Biochemical IucA enzyme inhibition primary screen of the Spectrum library (AID 1346200; call rule not given here;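 note: 100% = wells without compound and 0% = wells lacking enzyme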). The conditions noted are these: malachite green pyrophosphate, A620, at 8 µM, stronger effect = lower value.
The target of experiment [9] is Mitogen-activated protein kinase 7 (Homo sapiens) (UniProt Q13164). As to the kind of experiment: ERK5 transactivation activators in reporter cells, primary screen, cell-based, HTS (AID 1508626;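 active = luciferase signal above three times the same-plate solvent-only control wells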;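 note: luciferase driven by Gal4-ERK5 fusion binding five Gal4 sites before minimal TATA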). The conditions noted are these: HeLa Gal4-ERK5 transactivation, 18 h, at 5 µM, stronger effect = higher value.
The nature of experiment [10]: circadian clock period modulators, cell-based, LOPAC library, luminescence reporter (AID 2774; call rule not given here;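 note: values are relative to mean of DMSO wells on each plate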). The conditions noted are these: circadian reporter cells, at 7 µM, actives lie on both sides.
For experiment [11], the system named is Hepatitis C virus NS3 helicase. The experiment is described as follows: HCV NS3 helicase inhibitors, primary screen, biochemical, fluorescence polarization, LOPAC1280 library (AID 687035; in the data active = inhibition above about 37%). The conditions noted are these: Purified HCV NS3 helicase, Cy5-dT15 ssDNA binding fluorescence polarization; stronger effect = higher value; concentration not given here.
Experiment [12] is described as follows: Cy5 fluorescence quenching or enhancement artefacts, artefact control for HCV NS3 helicase inhibitor project, biochemical, LOPAC1280 (AID 687037; call rule not given here). The conditions noted are these: Cy5-DNA-NS3h complex fluorescence interference counterscreen. In general terms: The purpose of a counterscreen is to sort out artefacts and off-target activity.
For experiment [13], the system named is Aerobactin synthetase IucA (Klebsiella pneumoniae, hypervirulent). As to the kind of experiment: IucA enzyme inhibition, biochemical, LOPAC library, absorbance readout (AID 1346212; call rule not given here;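 note: 100% = no compound wells and 0% = no enzyme wells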). The conditions noted are these: IucA enzyme assay, absorbance (OD) readout; stronger effect = lower value;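 tested at 8 µM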.
Experiment [14] in a line: phospholipid biosynthesis inhibitors in animal cells, primary screen, cell-based, LOPAC library, screen 4 (AID 1347384; call rule not given here). The conditions noted are these: phospholipid biosynthesis inhibition screen, at 10 µM.
In experiment [15] the target is NAD(+) hydrolase SARM1 (Homo sapiens) (UniProt Q6SZW1). As to the kind of experiment: SARM1 TIR NADase inhibitors, cell lysate, NAD-Glo luminescence (AID 1508614;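 active = compound whose remaining NAD level is above about 45 nM, limit read from the data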;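 note: higher remaining NAD means stronger inhibition of SARM1 NADase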). The conditions noted are these: SAM-TIR HEK293T lysate NADase, at 1 µM, stronger effect = higher value.
The mark [16] stands for this setting: measured here: epithelial PC-3E GFP cell survival.
The mark [17] stands for this setting: measured here: mesenchymal TEM4-18 mCherry cell survival.
Setting [18] is: measured here: relative caspase fold change +Dox/-Dox.
Where [19] appears, read: measured here: total cells with miR-34 induction, stronger effect = lower value.
Where [20] appears, read: measured here: total cells without miR-34 induction.
Setting [21] is: MELAS cybrid survival, CellTiter-Glo 48 h, stronger effect = higher value.
[22] abbreviates: Rieske KO mouse fibroblast survival, CellTiter-Glo 72 h.

Each structure is given as a SMILES string. Several values for one entry are separate records, joined by “and”; a condition that tells them apart may be missing. Equal values may be shown once. Inconclusive results are not listed. Activity calls are given as the source filed them.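 Rule for the calls, unless noted: active = compounds killing one labelled cell type while sparing the other, by normalised counts and ratio limits, not self-fluorescent; inactive = the rest.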

Sequence of Mitogen-activated protein kinase 7 (Homo sapiens) (Q13164 whole entry, looked up, the tested form may be a part): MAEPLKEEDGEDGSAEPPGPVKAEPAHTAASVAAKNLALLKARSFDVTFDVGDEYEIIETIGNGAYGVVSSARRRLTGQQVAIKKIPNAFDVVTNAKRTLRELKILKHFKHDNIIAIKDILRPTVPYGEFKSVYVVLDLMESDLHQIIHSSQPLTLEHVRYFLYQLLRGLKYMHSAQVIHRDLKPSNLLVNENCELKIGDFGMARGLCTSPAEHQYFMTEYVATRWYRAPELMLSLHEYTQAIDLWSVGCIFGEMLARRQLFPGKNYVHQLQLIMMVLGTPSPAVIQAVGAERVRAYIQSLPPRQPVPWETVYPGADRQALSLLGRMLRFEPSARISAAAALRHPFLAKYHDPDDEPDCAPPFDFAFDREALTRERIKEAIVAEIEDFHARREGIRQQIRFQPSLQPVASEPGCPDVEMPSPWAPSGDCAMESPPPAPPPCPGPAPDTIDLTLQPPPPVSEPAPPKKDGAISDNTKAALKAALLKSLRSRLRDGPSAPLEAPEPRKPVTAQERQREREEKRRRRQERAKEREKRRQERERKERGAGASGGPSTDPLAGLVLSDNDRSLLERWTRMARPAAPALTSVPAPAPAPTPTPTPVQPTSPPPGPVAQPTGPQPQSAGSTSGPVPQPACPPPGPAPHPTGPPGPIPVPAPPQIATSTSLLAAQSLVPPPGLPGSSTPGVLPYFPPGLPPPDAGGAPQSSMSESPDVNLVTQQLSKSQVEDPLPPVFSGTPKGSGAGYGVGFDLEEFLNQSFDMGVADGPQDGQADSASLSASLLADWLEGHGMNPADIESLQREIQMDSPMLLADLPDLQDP
Sequence of ATP-dependent translocase ABCB1 (Homo sapiens) (P08183 whole entry, looked up): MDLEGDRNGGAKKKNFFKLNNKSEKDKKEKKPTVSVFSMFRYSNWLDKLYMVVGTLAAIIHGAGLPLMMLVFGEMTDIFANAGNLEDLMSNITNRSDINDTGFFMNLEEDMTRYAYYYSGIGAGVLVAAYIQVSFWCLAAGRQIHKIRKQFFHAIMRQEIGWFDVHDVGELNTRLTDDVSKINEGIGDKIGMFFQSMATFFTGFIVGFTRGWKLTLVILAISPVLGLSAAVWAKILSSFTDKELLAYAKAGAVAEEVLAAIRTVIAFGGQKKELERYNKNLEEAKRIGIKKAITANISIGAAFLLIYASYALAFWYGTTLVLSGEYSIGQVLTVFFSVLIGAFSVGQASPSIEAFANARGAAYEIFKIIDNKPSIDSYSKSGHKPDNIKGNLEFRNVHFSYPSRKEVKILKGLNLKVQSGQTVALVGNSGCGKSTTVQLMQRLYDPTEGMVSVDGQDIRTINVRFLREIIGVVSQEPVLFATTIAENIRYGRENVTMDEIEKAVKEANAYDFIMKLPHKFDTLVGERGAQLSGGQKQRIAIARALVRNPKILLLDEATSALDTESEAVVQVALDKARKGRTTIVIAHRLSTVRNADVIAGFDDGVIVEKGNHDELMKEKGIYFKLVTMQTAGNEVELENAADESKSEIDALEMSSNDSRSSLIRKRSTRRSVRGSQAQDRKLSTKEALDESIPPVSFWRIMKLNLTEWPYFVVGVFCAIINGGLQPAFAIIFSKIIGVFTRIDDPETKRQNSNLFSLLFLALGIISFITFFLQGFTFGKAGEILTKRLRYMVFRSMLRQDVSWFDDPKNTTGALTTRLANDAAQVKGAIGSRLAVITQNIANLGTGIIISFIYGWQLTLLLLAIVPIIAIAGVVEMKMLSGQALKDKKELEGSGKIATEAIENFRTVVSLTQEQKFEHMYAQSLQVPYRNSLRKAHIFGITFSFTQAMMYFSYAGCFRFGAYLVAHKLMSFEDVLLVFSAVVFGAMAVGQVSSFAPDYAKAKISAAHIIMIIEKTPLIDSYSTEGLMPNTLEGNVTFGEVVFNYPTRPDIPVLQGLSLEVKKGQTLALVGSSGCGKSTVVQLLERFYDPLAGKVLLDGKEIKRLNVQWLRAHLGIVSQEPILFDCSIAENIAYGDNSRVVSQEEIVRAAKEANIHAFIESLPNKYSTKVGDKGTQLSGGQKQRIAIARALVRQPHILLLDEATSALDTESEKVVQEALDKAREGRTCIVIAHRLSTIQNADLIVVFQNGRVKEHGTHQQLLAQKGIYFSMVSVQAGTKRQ
Sequence of NAD(+) hydrolase SARM1 (Homo sapiens) (Q6SZW1 whole entry, looked up): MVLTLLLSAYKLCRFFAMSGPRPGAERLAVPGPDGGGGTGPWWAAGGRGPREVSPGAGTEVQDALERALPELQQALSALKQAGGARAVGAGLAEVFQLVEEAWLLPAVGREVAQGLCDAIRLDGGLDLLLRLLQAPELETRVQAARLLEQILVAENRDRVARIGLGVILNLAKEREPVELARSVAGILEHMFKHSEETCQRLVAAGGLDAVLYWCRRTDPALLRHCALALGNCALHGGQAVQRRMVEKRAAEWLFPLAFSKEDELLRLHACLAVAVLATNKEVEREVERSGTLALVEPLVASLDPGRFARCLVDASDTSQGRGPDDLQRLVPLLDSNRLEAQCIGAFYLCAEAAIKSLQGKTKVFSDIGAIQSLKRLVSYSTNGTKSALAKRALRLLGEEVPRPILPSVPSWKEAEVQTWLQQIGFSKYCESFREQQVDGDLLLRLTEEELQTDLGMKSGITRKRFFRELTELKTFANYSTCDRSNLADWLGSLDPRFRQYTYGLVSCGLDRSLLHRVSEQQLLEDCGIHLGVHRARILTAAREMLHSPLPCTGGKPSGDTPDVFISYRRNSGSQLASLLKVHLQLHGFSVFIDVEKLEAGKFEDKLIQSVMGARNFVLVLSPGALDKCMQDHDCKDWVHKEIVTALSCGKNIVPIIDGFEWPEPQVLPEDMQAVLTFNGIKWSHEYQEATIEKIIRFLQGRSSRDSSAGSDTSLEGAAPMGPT

On to `CN(C)Cc1c[nH]c2ccccc12`, for which the fluorescence slope change in experiment [1] is 124% (active). Also, the survival in [2] was 7.33 (inactive). Also, in experiment [3], the parasite load remaining was 169% (inactive) and 78.1% (inactive). Besides, the viability – broadly, a read-out of living cells in per cent, often relative to untreated cells – in [3] is 115% and 79.2%. For the same compound, the red/green cell ratio (normalised) in [4] is 1.08 (inactive). Besides, the normalised cell number in experiment [4] (setting [16]) was found to be 0.84; in experiment [4] (setting [17]) it was 0.9. Further, the fold change in experiment [5] (stronger effect = lower value) was 0.891 (inactive) and 0.984 (inactive); in experiment [5] (setting [18]) it was 2.07 and 0.28. Also, the cell count in [5] (setting [19]) was 8410 and 7970; in experiment [5] (setting [20]), 9440 and 8100. Besides, the figures for the z-score in experiment [6] (setting [21]) and in experiment [6] (setting [22]) were -0.265 (inactive) and 0.0463, respectively.
In the case of `C#CCN(C)C(C)Cc1ccccc1` (stereo unspecified), the parasite load remaining in experiment [3] is 54.6% (inactive) and 61.7% (inactive). In experiment [3], the viability was 101% and 170%. The red/green cell ratio (normalised) in experiment [4] was 1.02 (inactive). The normalised cell number in [4] (setting [16]) worked out at 1.06; in experiment [4] (setting [17]), 1.07. The fold change was 0.923 (inactive) and 0.946 (inactive) and 0.891 (inactive) in experiment [5] (stronger effect = lower value); 2.5 and 4.7 and 1.31 in experiment [5] (setting [18]). In addition, the cell count in [5] (setting [19]) is 9410 and 12100 and 9880; in [5] (setting [20]), 10200 and 12800 and 11100. The z-score in experiment [6] (setting [21]) was -0.242 (inactive); in [6] (setting [22]), -0.831; in [7], 0.995 (inactive) and 0.67 (inactive).
On to `O=C(NC(=O)c1c(F)cccc1F)Nc1ccc(Cl)cc1`, for which the red/green cell ratio (normalised) in experiment [4] is 1 (inactive). The normalised cell number in experiment [4] (setting [16]) and in experiment [4] (setting [17]) was 0.99 throughout. Moreover, the activity remaining in [8] is 122% (inactive). In addition, the luciferase signal in experiment [9] was 32 AU (inactive).
Regarding `O=C(O)Cc1cnc[nH]1`, in [10], the period change was 0.01 h (inactive). Moreover, the inhibition (in general, the relative decrease from the control value, in per cent) in [11] is -1% (inactive). Besides, the fluorescence ratio (interference) in [12] is 1 (inactive). The red/green cell ratio (normalised) in [4] (counts scaled to control wells, 1 = unselective) was 0.87 (inactive). The normalised cell number in experiment [4] (setting [16]) is 1.11; in experiment [4] (setting [17]), 0.97. The remaining activity – broadly, the signal under treatment as a percentage of the control signal – in experiment [13] was 121% (inactive). Moreover, the results for the fold change in experiment [5] (stronger effect = lower value) and in experiment [5] (setting [18]) were 0.943 (inactive) and 1.63, respectively. In addition, the figures for the cell count in experiment [5] (setting [19]) and in experiment [5] (setting [20]) were 10100 and 10700, respectively. Further, in experiment [14], the result was inactive. In experiment [7], the z-score was -0.12 (inactive).
Take `CC(=O)O[C@@H]1CC[C@]2(C)C3CC[C@]4(C)C(=O)CCC4C3CC[C@H]2C1` (stereo partly specified): in experiment [3], the parasite load remaining is 51% (inactive) and the viability was 94%. For the same compound, in experiment [4], the red/green cell ratio (normalised) was 1.18 (inactive). The same compound came in with a normalised cell number in [4] (setting [16]) of 0.95. Moreover, in [4] (setting [17]), the normalised cell number was 1.12. Besides, the activity remaining in [8] was 99.4% (inactive).
On to `O=c1[nH]c(=O)n(Cl)c(=O)n1Cl`, for which, in experiment [4], the red/green cell ratio (normalised) is 1.21 (inactive). Moreover, the normalised cell number in experiment [4] (setting [16]) amounted to 0.87; in experiment [4] (setting [17]), 1.05. The fold change is 0.959 (inactive) in [5] (stronger effect = lower value) and 0.94 in [5] (setting [18]). In addition, the cell count in experiment [5] (setting [19]) was 8550; in experiment [5] (setting [20]), 8920.
As to `C[C@]12CCC3[C@@H](CC[C@@]45O[C@@H]4C(O)=C(C#N)C[C@]35C)C1CC[C@@H]2O` (stereo partly specified), the red/green cell ratio (normalised) in experiment [4] is 0.77 (inactive). Also, the normalised cell number in experiment [4] (setting [16]) stood at 1.16; in [4] (setting [17]) it was 0.89. The fold change in experiment [5] (stronger effect = lower value) is 1 (inactive); in experiment [5] (setting [18]), 0.592. Besides, the cell count in experiment [5] (setting [19]) was found to be 8890; in experiment [5] (setting [20]), 8870.
As to `NC1=NC(=O)N2CC12` (stereo unspecified), in experiment [4], the red/green cell ratio (normalised) is 0.74 (inactive). Further, the values for the normalised cell number in experiment [4] (setting [16]) and in [4] (setting [17]) were 1.2 and 0.88, respectively. In addition, the fold change in experiment [5] (stronger effect = lower value) was 0.901 (inactive); in experiment [5] (setting [18]), 0.97. Also, the cell count in experiment [5] (setting [19]) came out at 8180; in experiment [5] (setting [20]), 9090. Besides, the remaining NAD in experiment [15] is 10 nM (inactive).
Turning to `COC1=CC(=O)OC(/C=C/c2ccccc2)C1` (stereo unspecified), the red/green cell ratio (normalised) in [4] was 0.84 (inactive). The normalised cell number in experiment [4] (setting [16]) is 0.94; in experiment [4] (setting [17]), 0.79. The results for the fold change in experiment [5] (stronger effect = lower value) and in experiment [5] (setting [18]) were 0.833 (inactive) and 1.16, respectively. Further, the values for the cell count in experiment [5] (setting [19]) and in [5] (setting [20]) were 4840 and 5810, respectively.
With `CC[C@H]1C2CC3[C@@H]4N(C)c5ccccc5[C@]45C[C@@H](C2C5O)N3[C@@H]1O` (stereo partly specified), the parasite load remaining in experiment [3] was 88.5% (inactive). Besides, the viability in [3] amounted to 73.8%. For the same compound, in experiment [4], the red/green cell ratio (normalised) is 1.03 (inactive). Moreover, the normalised cell number stood at 0.98 in [4] (setting [16]) and 1.01 in [4] (setting [17]). Besides, the activity remaining in experiment [8] is 112% (inactive).
Regarding `COC(C)(C)CCC[C@H](C)C/C=C/C(C)=C/C(=O)OC(C)C`, the red/green cell ratio (normalised) in experiment [4] is 0.86 (inactive). The values for the normalised cell number in experiment [4] (setting [16]) and in experiment [4] (setting [17]) were 1.2 and 1.03, respectively. Also, in [8], the activity remaining was 109% (inactive). Also, in [9], the luciferase signal is 72 AU (inactive).
For `O=c1cccc2n1C[C@H]1CNCC2C1`, in experiment [3], the parasite load remaining is 64.2% (inactive) and the viability stood at 103%. The red/green cell ratio (normalised) in experiment [4] was 0.78 (inactive). The compound also registered a normalised cell number in [4] (setting [16]) of 1.31. Moreover, the normalised cell number in [4] (setting [17]) was found to be 1.02. The activity remaining in experiment [8] was 107% (inactive).
`C=C(C)C1CNC(C(=O)O)C1CC(=O)O` (stereo unspecified): the parasite load remaining in experiment [3] was 103% (inactive). For the same compound, in [3], the viability was determined as 86.2%. Further, the red/green cell ratio (normalised) in experiment [4] is 0.79 (inactive). Also, the normalised cell number in experiment [4] (setting [16]) worked out at 0.92; in [4] (setting [17]) it was 0.73. In addition, in experiment [8], the activity remaining is 96.1% (inactive).
